Test [1] can be described thus: small molecules captured by biotinylated probe aFSTL3 – biochemical, small-molecule microarray, fluorescence 635/667, stem cell growth factor project, primary screen (AID 1064).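 Further: measures binding of the biotinylated anti-FSTL3 antibody to printed compounds.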 As to conditions: higher = more signal.
Test [2] in a line: binders from COS7 lysate, DM2A8 probe, primary screen, torsin A project, cell lysate, small-molecule microarray, fluorescence 635/667 (AID 1065). As to conditions: higher = more signal, COS7 lysate expressing mutant human TOR1A.
A short description of test [3]: small molecules captured by biotinylated probe aFGF2 – biochemical, small-molecule microarray, fluorescence 635/667, stem cell growth factor project, primary screen (AID 1067).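 Further: measures binding of biotinylated aFGF2 protein to printed compounds on slides; z-score merges feature fluorescence and signal-to-noise across triplicate slides.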 As to conditions: higher = more signal.
The nature of test [4]: small molecules captured by biotinylated probe aFGF10 – biochemical, small-molecule microarray, fluorescence 635/667, stem cell growth factor project, primary screen (AID 1071).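 Further: score merges 667 nm spot intensity and signal to noise from triplicate slides.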 The conditions noted are these: higher = more signal.
Test [5] deals with Neurogenic locus notch homolog protein 2 (Homo sapiens) (UniProt Q04721). Nature of the test: small molecules binding Notch2 protein – biochemical, small-molecule microarray, 635 nm fluorescence, stem cell growth factors, primary screen (AID 1073). The conditions noted are these: higher = more signal.
For test [6], the target named is Pro-neuregulin-1, membrane-bound isoform (Homo sapiens) (UniProt Q02297). Nature of the test: small molecules binding neuregulin-1 protein – biochemical, small-molecule microarray, fluorescence 635/667, psychiatric disease protein project, primary screen (AID 1075).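 Further: score combines 667 nm spot fluorescence with signal to noise.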 The conditions noted are these: NRG1 binding, 635 nm fluorescence, higher = more signal.
Test [7] deals with Neuregulin-1 EGF-like domain. Nature of the test: small molecules binding NRG1 EGF domain – biochemical, small-molecule microarray, 635 nm fluorescence, primary screen (AID 1081).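 Further: binding of the protein to compounds printed on small-molecule microarray slides.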 As to conditions: higher = more signal.
Test [8] in a line: FRG1 expression reporter modulators in myotubes – cell-based, C2C12 myotubes, firefly/Renilla luciferase, luminescence, FRG1 inhibition for FSHD, primary screen (AID 1084). As to conditions: FRG1 promoter luciferase, higher = more signal, called active from +8 up or from −8 down.
Test [9] can be described thus: small molecules captured by biotinylated probe aFST – biochemical, small-molecule microarray, fluorescence 635/667, stem cell growth factor project, primary screen (AID 1086).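 Further: score merges 667 nm fluorescence with signal-to-noise of each printed compound spot.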 The conditions noted are these: higher = more signal.
Test [10] can be described thus: binders of probe aHhip on microarray, primary screen, stem cell growth factor project, biochemical, small-molecule microarray, fluorescence 635/667 (AID 1087).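 Further: score merges spot fluorescence at 667nm with spot signal to noise ratio.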 The conditions noted are these: higher = more signal.
The subject of test [11] is PRMT1 (protein arginine N-methyltransferase 1). Nature of the test: small molecules binding arginine methyltransferase PRMT1 – biochemical, small-molecule microarray, 635 nm fluorescence, primary screen (AID 1088).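 Further: binding of Prmt1 protein to compounds spotted on small-molecule microarray slides.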 The conditions noted are these: higher = more signal.
A short description of test [12]: growth effects on S. cerevisiae YJM789 – YJM789 clinical isolate, OD600, 24 h, basal, primary screen (AID 1089).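 Further: growth of clinical yeast isolate S. cerevisiae YJM 789 seeded 1000 cells per well; test concentration not given here.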 The conditions noted are these: higher = more signal, called active from +8 up or from −8 down.
The nature of test [13]: S. pombe growth modifiers, basal conditions – strain 972, OD600, 24 h, no modulator, primary screen (AID 1090).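 Further: basal condition with compound alone and no growth modifier present; test concentration not given here.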 The conditions noted are these: S. pombe 972 growth, higher = more signal, called active from +8 up or from −8 down.
A short description of test [14]: budding yeast growth modifiers under rapamycin – strain BY4716, OD600, 96 h, primary screen (AID 1091). Further: test concentration not given here. As to conditions: S. cerevisiae BY4716 + rapamycin, higher = more signal, called active from +8 up or from −8 down.
The target in test [15] is Torsin-1A-interacting protein 2 (Homo sapiens) (UniProt Q8NFQ8). Nature of the test: small molecules binding lysate-expressed LULL1 – cell lysate, human LULL1 lysate, 635/667 nm fluorescence, primary screen (AID 1092).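 Further: probe is lysate of COS7 cells overexpressing human LULL1; score merges per-feature 667 nm fluorescence with signal-to-noise.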 The conditions noted are these: small-molecule microarray, hLULL1 lysate binding, 635 nm fluorescence; higher = more signal.
The nature of test [16]: optical density change of DRC41 E. coli – strain DRC41, OD650, 24 h, E. coli filamentation project, primary screen (AID 1093).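 Further: MC1000 strain lacking acrAB efflux and sulA so SOS filamentation is blocked; test concentration not given here.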 As to conditions: E. coli DRC41 growth, higher = more signal, called active from +8 up or from −8 down.
Test [17] can be described thus: probe aLefty2 binding to arrayed compounds – biochemical, biotinylated probe, 635/667 nm fluorescence, primary screen (AID 1094).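 Further: score merges spot fluorescence near 667 nm with spot signal-to-noise ratio.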 As to conditions: small-molecule microarray, higher = more signal.
In test [18] the test system is Noggin (protein binding on small-molecule microarray). Nature of the test: small molecules binding Noggin protein – biochemical, 635/667 nm fluorescence, primary screen (AID 1095).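 Further: score merges 667 nm feature fluorescence with signal to noise over triplicate slides.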 The conditions noted are these: 635 nm fluorescence, higher = more signal.
Test [19] has as its target Neurogenic locus notch homolog protein 3 (Homo sapiens) (UniProt Q9UM47). Nature of the test: small molecules binding NOTCH3 protein – biochemical, 635/667 nm fluorescence, primary screen (AID 1096). The conditions noted are these: small-molecule microarray, 635 nm fluorescence, higher = more signal.
A short description of test [20]: probe aEGFR binding to arrayed compounds – biochemical, biotinylated probe, 635/667 nm fluorescence, primary screen (AID 1097).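 Further: probe is a biotinylated anti-EGFR antibody binding compounds printed on slides; score combines fluorescence near 667 nm and signal to noise of each spot.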 The conditions noted are these: small-molecule microarray, higher = more signal.

Active and inactive are the calls of the source.

Chain of Neurogenic locus notch homolog protein 3 (Homo sapiens) (Q9UM47 whole entry, looked up): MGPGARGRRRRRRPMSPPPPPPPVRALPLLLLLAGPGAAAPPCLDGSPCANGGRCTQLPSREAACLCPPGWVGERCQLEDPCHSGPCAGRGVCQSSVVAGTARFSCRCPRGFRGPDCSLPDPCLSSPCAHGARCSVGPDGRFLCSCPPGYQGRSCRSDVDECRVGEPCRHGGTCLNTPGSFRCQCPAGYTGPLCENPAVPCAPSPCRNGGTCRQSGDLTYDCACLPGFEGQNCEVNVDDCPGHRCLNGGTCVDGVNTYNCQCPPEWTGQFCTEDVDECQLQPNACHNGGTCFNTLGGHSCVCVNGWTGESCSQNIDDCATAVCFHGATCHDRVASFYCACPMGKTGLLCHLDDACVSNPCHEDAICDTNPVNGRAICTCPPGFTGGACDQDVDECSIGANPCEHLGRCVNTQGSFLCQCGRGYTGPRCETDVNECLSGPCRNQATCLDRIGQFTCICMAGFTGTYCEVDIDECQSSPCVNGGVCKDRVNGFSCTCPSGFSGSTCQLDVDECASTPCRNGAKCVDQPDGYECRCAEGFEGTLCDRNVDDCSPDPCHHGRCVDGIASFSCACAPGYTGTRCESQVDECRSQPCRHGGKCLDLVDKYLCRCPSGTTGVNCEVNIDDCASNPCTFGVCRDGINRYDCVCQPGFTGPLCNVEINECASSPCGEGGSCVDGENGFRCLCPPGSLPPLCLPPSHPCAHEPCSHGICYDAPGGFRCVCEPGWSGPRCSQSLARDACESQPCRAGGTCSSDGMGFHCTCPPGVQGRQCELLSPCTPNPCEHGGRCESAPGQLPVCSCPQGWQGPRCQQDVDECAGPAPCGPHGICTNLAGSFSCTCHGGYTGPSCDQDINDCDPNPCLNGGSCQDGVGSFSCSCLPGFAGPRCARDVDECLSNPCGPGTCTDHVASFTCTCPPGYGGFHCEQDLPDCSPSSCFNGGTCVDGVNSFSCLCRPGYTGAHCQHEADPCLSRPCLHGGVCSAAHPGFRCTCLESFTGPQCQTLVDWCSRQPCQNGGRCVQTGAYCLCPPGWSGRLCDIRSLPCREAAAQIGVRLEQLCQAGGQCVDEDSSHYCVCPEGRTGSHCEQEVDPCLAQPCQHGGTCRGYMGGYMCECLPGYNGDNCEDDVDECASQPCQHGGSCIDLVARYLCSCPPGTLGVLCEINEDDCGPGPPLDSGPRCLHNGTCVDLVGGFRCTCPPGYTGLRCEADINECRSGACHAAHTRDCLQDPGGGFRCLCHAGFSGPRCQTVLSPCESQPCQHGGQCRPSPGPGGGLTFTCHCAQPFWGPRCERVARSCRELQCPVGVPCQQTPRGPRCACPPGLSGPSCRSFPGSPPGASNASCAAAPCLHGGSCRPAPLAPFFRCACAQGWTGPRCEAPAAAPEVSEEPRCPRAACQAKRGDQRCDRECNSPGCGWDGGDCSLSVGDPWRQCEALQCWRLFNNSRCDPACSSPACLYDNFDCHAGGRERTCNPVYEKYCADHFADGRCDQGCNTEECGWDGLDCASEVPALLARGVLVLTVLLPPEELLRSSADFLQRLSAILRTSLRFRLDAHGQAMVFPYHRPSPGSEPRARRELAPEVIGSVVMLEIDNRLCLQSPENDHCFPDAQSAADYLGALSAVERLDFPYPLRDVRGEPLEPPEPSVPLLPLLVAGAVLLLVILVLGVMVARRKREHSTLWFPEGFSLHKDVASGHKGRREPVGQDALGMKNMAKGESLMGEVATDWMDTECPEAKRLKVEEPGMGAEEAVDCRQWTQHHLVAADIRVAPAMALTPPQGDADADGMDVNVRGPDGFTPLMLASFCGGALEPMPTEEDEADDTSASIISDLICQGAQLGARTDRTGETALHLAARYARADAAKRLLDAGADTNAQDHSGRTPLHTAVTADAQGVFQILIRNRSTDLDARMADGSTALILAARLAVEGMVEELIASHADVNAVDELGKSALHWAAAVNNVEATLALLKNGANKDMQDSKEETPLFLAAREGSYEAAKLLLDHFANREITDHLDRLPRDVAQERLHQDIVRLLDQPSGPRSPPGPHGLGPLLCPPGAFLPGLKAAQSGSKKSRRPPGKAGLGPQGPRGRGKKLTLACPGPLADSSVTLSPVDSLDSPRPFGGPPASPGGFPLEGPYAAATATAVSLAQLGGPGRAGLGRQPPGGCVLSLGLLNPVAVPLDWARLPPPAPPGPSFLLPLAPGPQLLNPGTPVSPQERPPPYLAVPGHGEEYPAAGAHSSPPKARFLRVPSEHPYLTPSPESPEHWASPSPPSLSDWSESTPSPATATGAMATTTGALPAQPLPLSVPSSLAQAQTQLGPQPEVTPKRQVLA
Chain of Torsin-1A-interacting protein 2 (Homo sapiens) (Q8NFQ8 whole entry, looked up): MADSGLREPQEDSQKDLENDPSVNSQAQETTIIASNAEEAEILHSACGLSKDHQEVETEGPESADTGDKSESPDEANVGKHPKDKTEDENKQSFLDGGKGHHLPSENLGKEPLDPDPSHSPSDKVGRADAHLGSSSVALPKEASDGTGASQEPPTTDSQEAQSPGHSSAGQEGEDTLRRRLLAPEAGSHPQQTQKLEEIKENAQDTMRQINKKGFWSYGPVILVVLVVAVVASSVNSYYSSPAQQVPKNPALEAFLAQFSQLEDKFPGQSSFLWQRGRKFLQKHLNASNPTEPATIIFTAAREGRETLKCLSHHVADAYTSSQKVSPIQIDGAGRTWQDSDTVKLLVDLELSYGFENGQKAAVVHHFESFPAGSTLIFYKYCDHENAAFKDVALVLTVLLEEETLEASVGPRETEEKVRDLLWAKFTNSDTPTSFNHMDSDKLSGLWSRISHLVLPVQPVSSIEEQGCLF
Chain of Pro-neuregulin-1, membrane-bound isoform (Homo sapiens) (Q02297 whole entry, looked up, the tested form may be a part, canonical isoform): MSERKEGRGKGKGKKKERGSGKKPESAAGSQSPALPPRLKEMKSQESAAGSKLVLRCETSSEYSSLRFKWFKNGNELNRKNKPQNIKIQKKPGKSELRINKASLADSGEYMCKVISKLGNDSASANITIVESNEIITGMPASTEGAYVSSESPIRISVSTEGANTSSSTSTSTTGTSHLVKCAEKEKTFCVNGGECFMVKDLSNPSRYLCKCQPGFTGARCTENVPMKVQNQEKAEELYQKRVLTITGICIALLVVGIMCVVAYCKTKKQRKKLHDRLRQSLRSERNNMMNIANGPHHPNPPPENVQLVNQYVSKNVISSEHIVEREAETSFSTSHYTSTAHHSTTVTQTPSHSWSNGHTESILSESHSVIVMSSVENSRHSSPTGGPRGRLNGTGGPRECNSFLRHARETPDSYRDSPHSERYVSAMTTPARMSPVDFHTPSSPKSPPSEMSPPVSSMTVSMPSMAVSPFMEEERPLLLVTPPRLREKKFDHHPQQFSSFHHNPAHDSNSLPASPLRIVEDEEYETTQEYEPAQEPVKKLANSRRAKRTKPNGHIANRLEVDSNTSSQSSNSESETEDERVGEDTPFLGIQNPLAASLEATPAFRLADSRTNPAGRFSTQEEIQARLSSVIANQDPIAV

For `C[N+](C)(C)CCCC[C@@H]1NC(=O)[C@@H]2C[C@H](C(=O)NCCCCCN)[C@H](c3ccc(O)cc3)N2C1=O`, the composite z-score in test [1] was 0.419; in test [2], 0.896; in test [3] it was 0.0522; in test [4], 0.628; in [5] it was 1; in [6] it was 1.54. For the same compound, the composite z-score was determined as 0.636 in test [7]; 1.19 in test [9]; 0.266 in test [10]; 1.53 in test [11]; 2.46 in test [15]; 0.79 in test [17]. For the same compound, the values for the composite z-score in test [18], in [19] and in test [20] were 1.01, 1.09 and 0.239, respectively. Further, the z-score is -1.76 (inactive) in test [8]; -4.09 (inactive) in test [12]; -1.1 (inactive) in [13]; -0.978 (inactive) in [14]; 1.12 (inactive) in test [16].

In the case of `COC(=O)C[C@H]1O[C@@H](CCc2ccccc2)[C@@H](C)[C@@H]1[Si](C)(C)c1ccc(OC)cc1`, the composite z-score is -0.136 in [1]; -0.724 in test [2]; -0.17 in test [3]; -0.318 in [4]; -0.514 in [5]; -0.553 in test [6]. Moreover, the composite z-score in test [7] was -0.743; in [9], -0.165; in test [10] it was -0.137; in test [11], -0.604; in test [15], -0.722; in [17], -0.253. Also, the composite z-score in test [18] was -0.263; in [19] it was -0.311; in test [20], -0.206. Moreover, the z-score in test [8] is -0.149 (inactive); in test [12], 0.425 (inactive); in [13] it was -0.412 (inactive); in test [14], 0.797 (inactive); in test [16], -0.67 (inactive).

`CCOC(=O)C1=CC[C@@H](c2ccccc2)N(S(=O)(=O)c2ccc(C)cc2)[C@H]1c1ccc(CC)cc1`: the composite z-score in test [1] was 0.114; in [2] it was -0.0251; in [3] it was -0.0056; in test [4], 0.421; in test [5], 1.4; in test [6], 0.863. Further, the composite z-score is 1.06 in [7]; 0.762 in test [9]; -0.0618 in test [10]; 1.27 in [11]; 2.02 in test [15]; 0.05 in [17]. For the same compound, the composite z-score is -0.503 in test [18], 0.716 in test [19] and 0.279 in test [20]. In addition, the z-score was -3.16 (inactive) in [8]; 0.891 (inactive) in [12]; 1.94 (inactive) in test [13]; 2.17 (inactive) in [14]; -0.315 (inactive) in test [16].

Turning to `COCC(=C=CC[C@H](O)c1cccc(OCCO)c1)CCO`, the composite z-score in test [1] was -0.44; in [2] it was -0.625; in test [3] it was -0.0347; in [4], 0.242; in test [5], -0.137; in [6] it was 1.12. In addition, the composite z-score in test [7] is 0.711; in test [9], 0.235; in test [10], -0.0645; in test [11], 1.47; in test [15], 2.12; in test [17] it was -0.185. The composite z-score in [18] was 0.69; in test [19], 0.898; in [20] it was -0.112. Besides, the z-score in test [8] is 1.02 (inactive); in [12], -0.45 (inactive); in test [13], -0.19 (inactive); in test [14], -0.55 (inactive); in test [16], 0.0234 (inactive).

Take `CCN(CC)c1ccc(N2CC=CC34O[C@@H]5C=CCOC(=O)[C@@H]5[C@H]3C(=O)N(CCCCCCO)[C@@H]4C2=O)cc1` (stereo not given in full): the composite z-score in test [1] is 0.52; in test [2], 0.19; in test [3], -0.167; in test [4], -0.631; in test [5], -0.489; in test [6], 1.87. For the same compound, the composite z-score in test [7] was 1.46; in test [9] it was -0.263; in [10], -0.0296; in test [11] it was 0.933; in test [15], 2.63; in test [17], -0.192. Moreover, the results for the composite z-score in test [18], in [19] and in test [20] were -0.526, -0.136 and -0.0987, respectively. Moreover, the z-score in test [8] is -0.766 (inactive); in test [12] it was -0.259 (inactive); in test [13] it was -0.53 (inactive); in [14] it was -0.975 (inactive); in [16], 2.24 (inactive).
